In the library only some 20% were active in any assay of this set; here they are far more common.
Cycloheximide cs = counter-screen hit for Shiga toxin inhibitors, cycloheximide. 12% of 300,000 active. max response, %. cell reporter, cycloheximide protein synthesis inhibition counterscreen; in the data active means max response mostly above about 13%, no sharp cut-off; inactive means mostly below about 14%; further: read at 38.3 µM for the half of the compounds with a filed dose; 0% is about no effect
HCMV inh = blocks human cytomegalovirus replication. AID 1259415. 4.5% of 410,000 active. activity change, negative = inhibition, % at 57.5 µM. HFF cells, HCMV-luciferase reporter, 72 h; stronger effect = lower value; in the data active means activity change below about -60%; inconclusive means no clear call, values can overlap the other calls; inactive means above about -39%; further: on the % scale 0 is the no-effect control and ±100 the full control effect
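Two compound doses tested in HFFs infected with HCMV-luciferase, MOI 1 PFU/cell, 72 h at 37C. Lysate luminescence read with OneGlo; data normalized against buffer-only and 10uM Salinomycin inhibitor controls.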
Pf growth 96h = inhibits malaria parasite growth, 96 h. P. falciparum luciferase reporter growth, 96 h. 6.9% of 320,000 active. Potency, µM (highest dose often 28.7 µM), for inactives: top-dose activity change, negative = inhibition, usual class: inhibitors; further: potency means the concentration at half of the fitted maximal effect; on the % scale 0 is the no-effect control and ±100 the full control effect
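Plates of compound plus infected erythrocytes (2% hematocrit, 0.05% parasitemia final) incubate 96 hours, 37 C, 5% CO2. Detection reagent added; reduced luminescence from the parasites' luciferase reporter flags inhibition.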
Pf growth 48h = inhibits P. falciparum growth in the first generation, 48 h; P. falciparum luciferase growth in erythrocytes, 48 h; 5.9% of 310,000 active; AID 504832; Potency, µM (doses to about 28.7 µM), without a hit: at the highest dose activity change, negative = inhibition, actives largely listed as inhibitors; further: potency means the concentration at half of the fitted maximal effect; on the % scale 0 is the no-effect control and ±100 the full control effect
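Luciferase-expressing parasites in RBCs, 2% Hct / 0.1% parasitemia final; RPMI 1640 + 0.5% Albumax; 37 C, 5% CO2, one generation; luminescence read-out, lower signal = inhibition.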
Shiga inhibitor = Shiga toxin inhibition | inhibition, % at 38.7 µM | 9.2% of 290,000 active | Vero cells, Shiga toxin protein synthesis inhibition reporter; in the data active means inhibition mostly above about 28%, no sharp cut-off; inactive means mostly below about 43%; further: 0% is about no effect
* = called active by the depositor; ? = inconclusive; · = not tested or not shown; [ ] = another dose, or the depositor's remark. Unless noted, the call rests on the fitted dose curve; in most records, active means well fitted inhibition curve with a large enough effect; inconclusive means small, poorly fitted or top-dose-only effect, or another doubt; inactive means no such curve, though single readings can be large or run the other way.

SMILES | Cycloheximide cs | HCMV inh | Pf growth 96h | Pf growth 48h | Shiga inhibitor
NC(=O)C1CCN(C(=O)CN(C2CCCCC2)S(=O)(=O)c2ccc(F)cc2)CC1 | -3 | 1 | 8% | 5% | -5
O=[N+]([O-])c1cc(CS(=O)(=O)Oc2ccc(Cl)cc2)c(O)c([N+](=O)[O-])c1 | · | 22 | · | · | ·
Cc1ccc(NCCC#N)cc1C | 11 | -20 | 96% | -7% | -4
Cc1cc(C)c2c(CN3CCN(Cc4ccccc4)CC3)cc(=O)oc2c1 | 4 | -62* | -14% | -7% | -2
NC(N)=N/N=C/c1cc([N+](=O)[O-])ccc1O | 12* | -38 | 42% | ? | 11
CCOc1ccc(CNS(=O)(=O)c2c(C(=O)N3CCC(C)CC3)c(C)n(C)c2C)cc1OC | · | 8 | · | · | ·
Cc1nn(CC(=O)N(CC(C)C)C2CCS(=O)(=O)C2)c(C)c1[N+](=O)[O-] (stereo not given) | · | 9 | · | · | ·
Cc1cccc(N2CCN(c3ncnc4c3nc3n4CCCCC3)CC2C)c1 (stereo not given) | · | -98* | · | · | ·
COc1ccccc1-c1ccc(SCC(=O)N2CCOCC2)nn1 | 9 | 30 | 9% | ? | 4
C=CCN1C(=O)C2C3CC(=O)C(c4ccccc43)C2C1=O (stereo not given) | -2 | 9 | -5% | 6% | -11
C/C(=N\Nc1ccccn1)c1ccc(C#N)cc1 | 25* | -23 | -8% | -18% | 43*
O=C(NC1CC1)c1cccc(S(=O)(=O)Nc2ccccc2F)c1 | · | 4 | 9% | 3% | ·
Oc1ccc(N2Cc3ccccc3C2)cc1 | 20* | · | 30% | -3% | 15
O=C(c1ccc(F)cc1)C1CCN(CCn2c(=S)[nH]c3ccccc3c2=O)CC1 | -2 | · | 4.3µM* | 3.8µM* | -2
O=C(OCc1ccccc1)C1CCCN1C(=O)c1ccccc1[N+](=O)[O-] (stereo not given) | 16 | 4 | 0% | -1% | 3
C[C@@H](C(=O)NCCc1c[nH]c2ccccc12)[C@H]1C[C@]1(C)[C@H](NC(=O)OCc1ccccc1)c1ccccc1 | -2 | -27 | 9.3µM* | 13µM* | -13
COc1ccc(-c2cc(=O)c3c(O)cc(O)cc3o2)cc1 | · | 14 | 18% | 3% | ·
Cc1onc(-c2ccccc2Cl)c1C(=O)OCC(=O)N1CCCCC1 | · | 0 | · | · | ·
c1ccc(Nc2nc(N3CCCCC3)nc(N3CCCCC3)n2)cc1 | -2 | 16 | 9.3µM* | · | -19
Cn1c(=O)c2c(nc(Sc3ncccn3)n2Cc2ccc(Cl)cc2)n(C)c1=O | -4 | -61* | ? | · | -6
O=c1oc2ccccc2cc1-c1nc(-c2cccc(Cl)c2)cs1 | · | 13 | · | · | ·
Cc1cccc2c1CCCC2=O | · | 9 | · | · | ·
NC(CO)(CO)CO | -7 | · | -20% | 6% | 12
CCS(=O)(=O)Nc1cccc(C2=NN(S(=O)(=O)c3ccccc3)C(c3ccco3)C2)c1 (stereo not given) | 12 | -3 | ? | ? | -3
O=C(CNS(=O)(=O)c1ccc(Br)cc1)NCc1ccncc1 | -7 | 9 | ? | 8% | -9
SMILES | Cycloheximide cs | HCMV inh | Pf growth 96h | Pf growth 48h | Shiga inhibitor
COc1ccc(NC(=O)c2ccc(=O)[nH]c2)cc1S(=O)(=O)N1CCCCC1 | -1 | 21 | -8% | 2% | -3
O=C(O)c1cc([N+](=O)[O-])ccc1NCc1cccnc1 | 1 | -21 | -17% | 18% | 1
Cc1ccc2cc(C#N)c(N3CCCN(C(=O)c4cnccn4)CC3)nc2c1 | -8 | -9 | ? | -34% | 25
Cc1cccc(Cn2c(NCCO)nc3c2c(=O)n(C)c(=O)n3C)c1 | -3 | -75* | 2% | · | -11
CN=c1scc(-c2ccco2)n1/N=C/c1ccc(O)c(O)c1 | 4 | 68 | -92% | -35% | 16
Cc1ccccc1NC(=S)N1CCN(Cc2ccccc2)CC1 | -5 | ? | 1.2µM* | 5% | -12
CC(C)N1CCc2c(sc(NC(=S)NC(=O)c3ccccc3)c2C#N)C1 | 45* | 9 | 0.47µM* | 10µM* | 39*
COc1ccc2cc(CNc3ccccc3)c(=O)n(CC(=O)Nc3ccc(C(C)=O)cc3)c2c1 | · | -7 | · | · | ·
O=C(Nc1ccccc1O)c1ccccc1O | 32* | -8 | 7% | ? | 53*
O=C(COC(=O)c1cccc(F)c1)Nc1ccc(Cl)cn1 | · | -99* | · | · | ·
Cc1ccccc1/C=C/C(=O)c1ccc([N+](=O)[O-])o1 | · | -103* | ? | ? | ·

Source: PubChem (National Center for Advancing Translational Sciences (NCATS))
